Results: PubChem BioAssay (NCI)
The panel holds about 79,000 compounds, 15% with a hit somewhere; the sample as a whole holds those more often. Cut-off read from the data, not from the text of the source: active = growth inhibition above about 70%; inactive = the rest.

Assays:
[1] = NCI Yeast Anticancer Drug Screen. Data for the rad50 strain (AID 155);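 note: 0% = growth of vehicle-only cultures of the same strain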; conditions: S. cerevisiae rad50 strain growth inhibition; at 50.0 µM; active compounds read high
Procedure, shortened: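 Growth of the mutant yeast was measured after compound exposure and referenced to vehicle-treated cultures.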

[2] = NCI Yeast Anticancer Drug Screen. Data for the mec2-1 strain (AID 157); conditions: S. cerevisiae mec2-1 strain, at 50.0 µM, active compounds read high
Procedure, shortened: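 Each compound was tested on mec2-1 yeast, a strain altered in DNA damage repair or cell cycle control. Growth inhibition is reported relative to vehicle.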

[3] = NCI Yeast Anticancer Drug Screen. Data for the sgs1 mgt1 strain (AID 161);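 note: 0% = growth of cultures given vehicle only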; conditions: S. cerevisiae sgs1 mgt1 strain, at 50.0 µM, active compounds read high
Procedure, shortened: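 Inhibition of yeast growth, normalised to vehicle-treated controls, is reported for a strain bearing genetic alterations in DNA damage repair.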

[4] = NCI Yeast Anticancer Drug Screen. Data for the cln2 rad14 strain (AID 165);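 note: 0% = growth equal to vehicle treated cultures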; conditions: S. cerevisiae cln2 rad14 strain, at 50.0 µM, active compounds read high
Procedure, shortened: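 Test compounds were added to cln2 rad14 yeast cultures; inhibition of growth was then determined by comparison with vehicle treatment.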

[5] = NCI Yeast Anticancer Drug Screen. Data for the bub3 strain (AID 167); conditions: S. cerevisiae bub3 mutant strain, at 50.0 µM, active compounds read high
Procedure, shortened: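 Whole-cell yeast assay. The mutant strain was incubated with compounds, and growth inhibition was determined by comparison with vehicle-treated cells.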

[6] = NCI Yeast Anticancer Drug Screen. Data for the mlh1 rad18 strain (AID 175); conditions: S. cerevisiae mlh1 rad18 strain growth inhibition; at 50.0 µM; active compounds read high
Procedure, shortened: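 Inhibition values reflect reduced growth of mutant yeast versus vehicle-treated controls following compound exposure; the mutations affect DNA damage repair.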

Measured: growth inhibition

CCCCCCCCCCCCCCCCS(=O)(=O)N/N=c1\cc(-c2ccccc2Cl)c2ccccc2n1C
inactive: [1] -0.15% | [2] -16.9% | [3] 1.95% | [4] 6.45% | [5] -11.1% | [6] 3.35%

C[S+](C)CCOC(=O)C(=[N+]=[N-])c1ccc([N+](=O)[O-])cc1
inactive: [1] 32.5% | [2] 9.8% | [3] 44.3% | [4] 25.8% | [5] 9.9% | [6] 59.4%

CC1(C2(C)CC2(Br)Br)CC1(Br)Br (stereo not given)
inactive: [1] 11.4% | [2] -0.65% | [3] 11.3% | [4] 15.8% | [5] -2.5% | [6] -0.65%

COC1/C=C/OC2(C)Oc3c(C)c(O)c4c(O)c(c(/C=N/OC/C=C(\C)CCC=C(C)C)c(O)c4c3C2=O)NC(=O)C(C)=C/C=C/C(C)C(O)C(C)C(O)C(C)C(OC(C)=O)C1C (stereo not given)
inactive: [1] -0.15% | [2] -0.5% | [3] -2.65% | [4] -10.9% | [5] -8.95% | [6] 30.4%

O=C(NC1CCCCC1)Oc1ccc[nH]c1=O
inactive: [1] -14.8% | [2] -16.8% | [3] -13.6% | [4] -26.9% | [5] 2.25% | [6] -1.25%

C=C(Nc1ccc([N+](=O)[O-])cc1[N+](=O)[O-])c1c/c(=N\NC(N)=S)c2ccccc2o1
inactive: [1] 25.1% | [2] -16% | [3] -3.85% | [4] 15.6% | [5] 16.4% | [6] 6.45%

COc1ccc(Cl)cc1NC(=O)c1cccc([N+](=O)[O-])c1O
inactive: [1] -14.9% | [2] 8.95% | [3] 1.75% | [4] -8.55% | [5] 8.65% | [6] -78.4%

Cc1c(CN(C)C)ccc2ccccc12
inactive: [1] -6% | [2] -6.05% | [3] 3.95% | [4] -34.4% | [5] 0.6% | [6] -8.95%

CC1c2ccccc2-c2ccccc21
inactive: [1] 10.2% | [2] -4.9% | [3] 7.25% | [4] -3.15% | [5] -1% | [6] 20.4%

Nc1ccc2c(c1)C1Oc3ccccc3CC1CO2 (stereo not given)
inactive: [1] 33% | [2] 6.55% | [3] 20.1% | [4] 8.05% | [5] 12.8% | [6] 47.2%

Ic1ccc(-c2ccccc2)cc1
inactive: [1] -2.95% | [2] -7.7% | [3] 12.1% | [4] -57.7% | [5] 34% | [6] 29.7%

O=C(c1ccccc1)C(O)(c1ccccc1)C(c1ccccc1)c1ccccc1 (stereo not given)
inactive: [1] 5.8% | [2] 18.6% | [3] 16.9% | [4] 13% | [5] 6.75% | [6] 8.05%

O=C(O)COc1ccc([N+](=O)[O-])cc1/C=C1/SC(=S)N(c2ccccc2)C1=O
inactive: [1] 14.7% | [2] 10.3% | [3] 18.9% | [4] 2.5% | [5] -1.6% | [6] 11.2%

Nc1nc(NCCCc2ccccc2)c(N)c(=O)[nH]1
inactive: [1] 5.1% | [2] 16.9% | [3] 6.55% | [4] -3.1% | [5] 31.6% | [6] 7.6%

O=C(C1OC1c1cccc([N+](=O)[O-])c1)C12CC3CC(CC(C3)C1)C2 (stereo not given)
inactive: [1] 12.5% | [2] 32% | [3] 37.2% | [4] 17.1% | [5] 53% | [6] 54.5%

Clc1ccc(CSc2cnnc(Cl)c2SCc2ccc(Cl)cc2)cc1
inactive: [1] 8.1% | [2] -4.5% | [3] 8.2% | [4] 22.8% | [5] -2.15% | [6] 3.05%

COc1ccc(C(c2c(O)c3ccccc3n(C)c2=O)c2c(O)c3ccccc3n(C)c2=O)cc1
inactive: [1] -39% | [2] -19.3% | [3] -25.9% | [4] -33.5% | [5] 1.1% | [6] -35.1%

CC1(C)CC(=O)C(C=NC(=O)c2ccncc2)=C(O)C1
inactive: [1] -25.1% | [2] 19.7% | [3] -3.55% | [4] -3.8% | [5] 14.9% | [6] -40.4%

O=C1C(Br)=C(Oc2ccccc2)C(=O)C(Br)=C1Oc1ccccc1
inactive: [1] 7.85% | [2] 11.4% | [3] 13.6% | [4] 1.05% | [5] 10.8% | [6] -8.45%

Clc1ccccc1/C=C(/c1ccccc1)c1ccccn1
inactive: [1] 37.5% | [2] 12.3% | [3] 23.3% | [4] -8.85% | [5] 29.9% | [6] 15.8%
